PubChem BioAssay (Tox21)
Values without a mark were called inactive. Results filed as inconclusive are left out. Where a call stands in place of a potency, no number is given. Activity calls are given as the source filed them. Unless noted, calls follow the shape of the dose curve; as a rule, active = well fitted curve in the direction sought with a large enough effect in the repeat runs; inconclusive = weak or mixed curves; inactive = no such curve, though single readings can be large; an effect the other way counts as inactive or inconclusive.

Tests used:
[1] = qHTS assay to identify small molecule antagonists of the estrogen receptor alpha (ER-alpha) signaling pathway using the BG1 cell line in the presence of 0.1 nM 17-beta-estradiol - cell viability counter screen (AID 1259241); also: nearly all actives have a fitted effect of over 40% in size
How it was run: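 Cells were plated and left 24 hr, compounds in DMSO were pinned in, 17beta-estradiol was added to 0.1 nM final, and after 22 hr CellTiter-Fluor reagent was added for 30 min before fluorescence was read.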

[2] = qHTS assay to identify small molecule antagonists of the androgen receptor (AR) signaling pathway using the MDA cell line in the presence of 0.5 nM R1881 - cell viability counter screen (AID 1259242); also: nearly all actives have a fitted effect of over 45% in size
How it was run: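 R1881 at 0.5 nM final stimulated MDA-kb2 cells during 16 hr compound treatment at 37C. Cytotoxicity read: CellTiter-Fluor fluorescence after 30 min.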

[3] = molecular target: Estrogen receptor (Homo sapiens) (UniProt P03372); experiment: qHTS assay to identify small molecule antagonists of the estrogen receptor alpha (ER-alpha) signaling pathway using the BG1 cell line in the presence of 0.1 nM 17-beta-estradiol (AID 1259244); also: nearly all actives have a fitted effect of over 50% in size
Chain of Estrogen receptor (Homo sapiens) (P03372 whole entry, looked up): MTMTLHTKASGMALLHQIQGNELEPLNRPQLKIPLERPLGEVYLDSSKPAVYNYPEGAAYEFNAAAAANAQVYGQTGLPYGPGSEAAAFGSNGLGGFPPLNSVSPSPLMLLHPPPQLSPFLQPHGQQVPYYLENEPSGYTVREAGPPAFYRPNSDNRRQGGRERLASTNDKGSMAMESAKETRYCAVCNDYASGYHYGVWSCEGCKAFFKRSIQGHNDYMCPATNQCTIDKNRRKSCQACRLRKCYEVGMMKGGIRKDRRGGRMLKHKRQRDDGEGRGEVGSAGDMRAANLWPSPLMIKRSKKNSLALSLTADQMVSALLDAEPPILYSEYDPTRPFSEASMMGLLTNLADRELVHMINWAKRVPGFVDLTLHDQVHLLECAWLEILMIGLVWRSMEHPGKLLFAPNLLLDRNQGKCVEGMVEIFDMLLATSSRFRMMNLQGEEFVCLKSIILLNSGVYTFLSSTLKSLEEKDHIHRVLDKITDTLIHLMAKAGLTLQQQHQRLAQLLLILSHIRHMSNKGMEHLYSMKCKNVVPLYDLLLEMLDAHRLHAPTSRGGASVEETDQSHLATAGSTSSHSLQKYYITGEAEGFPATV
How it was run: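 VM7Luc4E2; 4xERE-luciferase; 0.1 nM E2 final; 22 h co-incubation, 37C; ONE-Glo luminescence after 30 min at room temperature.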

[4] = qHTS assay to identify small molecule HDAC inhibitors (AID 1259364);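 also: wild-type HCT-116 cells with endogenous class I/II HDAC activity; top concentration of the series differs between compounds; nearly all actives have a fitted effect of over 45% in size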
How it was run: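 Relative class I and II HDAC activity is taken from the luminogenic signal in HCT-116 cells, with compound exposure 2 hr and reagent development 30 min at room temperature.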

[5] = qHTS assay to identify small molecule agonists of the sonic hedgehog signaling (Shh) pathway - cell viability counter screen (AID 1259366); also: nearly all actives have a fitted effect of over 50% in size
How it was run: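 Cells are plated at 2,000 per well and left 4hr at 37C, 5% CO2 before compound addition. After 23hr of treatment, CellTiter-Fluor reagent is added for 1hr at 37C and fluorescence is measured.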

[6] = qHTS assay to identify small molecule antagonists of the sonic hedgehog signaling (Shh) pathway - cell viability counter screen (AID 1259367); also: nearly all actives have a fitted effect of over 55% in size
How it was run: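 After a 4 hr settling period, 3T3 Gli1-Luc cells were treated with DMSO-dissolved chemicals and conditioned medium, kept 24 hr at 37C in 5% CO2, and assayed for viability by CellTiter-Fluor fluorescence following 1 hr reagent incubation.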

[7] = qHTS assay to identify small molecule agonists of the sonic hedgehog signaling (Shh) pathway (AID 1259368; calls by dose curve;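 also: NIH/3T3-derived 3T3Gli1-Luc cells carrying a stable Gli1-driven firefly luciferase reporter; series mostly up to about 92 µM; nearly all actives have a fitted effect of over 15% in size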)
How it was run: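 Mouse fibroblast (NIH/3T3) reporter cells with stably integrated Gli1-Luc were treated 24 hr with compound; firefly luciferase luminescence served as the read-out.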

[8] = molecular target: Estrogen receptor beta (Homo sapiens) (UniProt Q92731); experiment: qHTS assay to identify small molecule agonists of the estrogen receptor beta (ER-beta) signaling pathway (AID 1259377; active = well fitted activation curve with a large enough effect in the signal ratio in the repeat runs, not every such curve was filed as active; the % refers to the signal ratio)
Chain of Estrogen receptor beta (Homo sapiens) (Q92731 whole entry, looked up, the tested form may be a part): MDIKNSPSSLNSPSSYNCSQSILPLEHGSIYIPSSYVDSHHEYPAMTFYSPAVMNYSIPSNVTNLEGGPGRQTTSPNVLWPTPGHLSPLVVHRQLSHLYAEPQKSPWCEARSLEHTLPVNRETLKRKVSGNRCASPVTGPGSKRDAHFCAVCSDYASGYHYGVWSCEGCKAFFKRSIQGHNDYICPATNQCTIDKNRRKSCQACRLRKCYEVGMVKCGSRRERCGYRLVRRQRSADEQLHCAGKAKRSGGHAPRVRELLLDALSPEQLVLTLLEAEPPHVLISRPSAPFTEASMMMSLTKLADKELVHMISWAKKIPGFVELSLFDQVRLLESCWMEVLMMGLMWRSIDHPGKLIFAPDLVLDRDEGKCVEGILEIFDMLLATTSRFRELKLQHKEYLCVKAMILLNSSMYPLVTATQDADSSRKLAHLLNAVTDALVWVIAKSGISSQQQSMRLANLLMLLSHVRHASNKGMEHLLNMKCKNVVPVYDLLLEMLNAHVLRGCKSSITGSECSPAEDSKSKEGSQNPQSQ
How it was run: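 Agonist mode cell assay in GripTite HEK293T cells expressing an ER-beta fusion that drives beta-lactamase from an Upstream Activator Sequence; 16 hr compound exposure at 37C, then 2 h LiveBLAzer B/G FRET substrate at room temperature, fluorescence read-out.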

[9] = molecular target: Estrogen receptor beta (Homo sapiens) (UniProt Q92731); experiment: qHTS assay to identify small molecule antagonists of the estrogen receptor beta (ER-beta) signaling pathway (AID 1259378; active = well fitted inhibition curve with a large enough effect in the signal ratio in the repeat runs, not every such curve was filed as active; the % refers to the signal ratio)
How it was run: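 ER-beta-UAS-bla HEK293T (GripTite) cells in 2% charcoal-stripped FBS medium were preincubated 6 hr at 37C, dosed with compound, then stimulated with 1 nM E2 (final) for 16 hr; beta-lactamase reporter read by B/G FRET fluorescence after 2 hr substrate loading.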

[10] = qHTS assay to identify small molecule agonists of the androgen receptor (AR) signaling pathway in the presence of an antagonist - cell viability counter screen (AID 1259379);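 also: MDA-kb2 human breast cancer cells carrying an MMTV luciferase reporter; series mostly up to about 92 µM; nearly all actives have a fitted effect of over 25% in size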
How it was run: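 A CellTiter-Fluor read-out measured viability of MDA-kb2 reporter cells (MMTV promoter with AR and GR response elements). Treatment: nilutamide 3.0uM final with compounds at 15 concentrations, 16 hr, 37C, 0% CO2.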

[11] = qHTS assay to identify small molecule agonists of the estrogen receptor beta (ER-beta) signaling pathway - cell viability counter screen (AID 1259380); also: nearly all actives have a fitted effect of over 30% in size; also: potency is read from the fitted curve at half-maximal effect
How it was run: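 Cells used were ER-beta-UAS-bla HEK293T in medium with 2% charcoal-stripped FBS. They were treated for 16 hr at 37C. Viability came from CellTiter-Glo luminescence.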

[12] = qHTS assay to identify small molecule antagonists of the estrogen receptor beta (ER-beta) signaling pathway - cell viability counter screen (AID 1259382); also: nearly all actives have a fitted effect of over 55% in size; also: potency is read from the fitted curve at half-maximal effect
How it was run: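 Agonist-stimulated (1nM E2) ER-beta-UAS-bla HEK293T cells are incubated with library compounds for 16 hr at 37C. Cell viability is then assessed in the reporter-assay wells by adding CellTiter-Glo and reading luminescence after 30 min.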

[13] = molecular target: Estrogen receptor (Homo sapiens) (UniProt P03372); experiment: qHTS assay to identify small molecule agonists of the estrogen receptor alpha (ER-alpha) signaling pathway in the presence of an antagonist (AID 1259383; calls by dose curve; also: top concentration of the series differs between compounds; nearly all actives have a fitted effect of over 15% in size)
How it was run: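 Using VM7Luc4E2 cells seeded 24hr before treatment, antagonist ICI-182,780 (10.0nM final) was added, followed by compounds at 15 concentrations. Plates incubated 22hr; ONE-Glo luminescence quantified reporter activity.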

[14] = qHTS assay to identify small molecule agonists or antagonists of the thyroid stimulating hormone receptor (TSHR) signaling pathway - wild type cell line counter screen (AID 1259384; calls by dose curve)
How it was run: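 Wild-type HEK293 cells were plated 18 h at 37 C/5% CO2, pin-dosed with compound plus Ro20-1724 medium, held 30 min at room temperature, then given cAMP-d2 and anti-cAMP-cryptate; fluorescence was read after 1 h. Fifteen concentrations, triplicate.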

[15] = qHTS assay to identify small molecule phospholipidosis (PLD) inducers (AID 1259344; active = well fitted curve in the direction sought with a large enough effect; an effect the other way counts as inactive or inconclusive)
How it was run: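 HepG2 cells grown on collagen I take up LipidTOX Red while exposed to compound for 24 h; after fixation they are imaged at 20x and pit metrics are extracted.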

[16] = qHTS assay to identify small molecule HDAC inhibitors - cell viability counter screen (AID 1259365); also: series mostly up to about 92 µM; nearly all actives have a fitted effect of over 50% in size
How it was run: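 Counter screen in wild-type HCT-116 cells: compounds dissolved in DMSO are pin-transferred onto overnight-plated cells and left 2hr at 37C. ATP-based CellTiter-Glo luminescence then measures viable cells.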

[17] = molecular target: Thyrotropin receptor (Homo sapiens) (UniProt P16473); experiment: qHTS assay to identify small molecule antagonists of the thyroid stimulating hormone receptor (TSHR) signaling pathway (AID 1259385; calls by dose curve; also: nearly all actives have a fitted effect of over 20% in size)
Chain of Thyrotropin receptor (Homo sapiens) (P16473 whole entry, looked up): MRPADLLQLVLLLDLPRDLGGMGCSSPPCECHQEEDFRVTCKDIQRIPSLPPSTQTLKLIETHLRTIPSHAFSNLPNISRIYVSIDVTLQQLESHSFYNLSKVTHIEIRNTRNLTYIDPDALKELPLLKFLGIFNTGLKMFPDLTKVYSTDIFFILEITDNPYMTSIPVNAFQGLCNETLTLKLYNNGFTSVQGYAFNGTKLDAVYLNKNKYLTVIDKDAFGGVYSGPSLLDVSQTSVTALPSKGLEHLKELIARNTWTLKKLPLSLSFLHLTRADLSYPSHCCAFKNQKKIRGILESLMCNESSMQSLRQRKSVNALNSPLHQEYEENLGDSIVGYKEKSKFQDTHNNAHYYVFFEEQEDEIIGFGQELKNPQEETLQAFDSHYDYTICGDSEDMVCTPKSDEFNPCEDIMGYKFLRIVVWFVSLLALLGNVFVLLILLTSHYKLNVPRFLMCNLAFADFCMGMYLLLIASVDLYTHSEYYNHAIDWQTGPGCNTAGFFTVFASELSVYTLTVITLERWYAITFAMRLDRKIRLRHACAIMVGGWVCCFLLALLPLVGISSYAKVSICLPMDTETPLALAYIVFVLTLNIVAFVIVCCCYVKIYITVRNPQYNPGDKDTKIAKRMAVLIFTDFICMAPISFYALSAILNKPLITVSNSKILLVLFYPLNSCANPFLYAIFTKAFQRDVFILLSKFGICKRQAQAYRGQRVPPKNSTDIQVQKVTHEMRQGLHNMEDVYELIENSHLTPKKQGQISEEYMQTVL
How it was run: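 TSHR-HEK293 cells were plated and held 18 h at 37C/5% CO2, then given compound plus Ro20-1724 and stimulated with TSH at 1.5 ng/mL final. After 30 min at room temperature, cAMP was detected with cAMP-d2/anti-cAMP-cryptate (1 h) by fluorescence.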

[18] = qHTS assay to identify small molecule antagonists of the sonic hedgehog signaling (Shh) pathway (AID 1259369; calls by dose curve; also: nearly all actives have a fitted effect of over 45% in size)
How it was run: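 Conditioned medium drives Shh signalling in 3T3Gli1-Luc cells; compounds in DMSO co-applied, 24hr at 37 C, then luciferase luminescence.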

SMILES	Potency [1]	Potency [2]	Potency [3]	Potency [4]	Potency [5]	Potency [6]	outcome [7]	Potency [8]	Potency [9]	Potency [10]	Potency [11]	Potency [12]	Potency [13]	Potency [14]	Potency [15]	outcome [16]	Potency [17]	Potency [18]
CC(=O)CC(=O)c1ccccc1	inactive	inactive	inactive	inactive	inactive	inactive	inactive	inactive	inactive	inactive	inactive	inactive	inactive	inactive	–	–	–	–
Cc1cc(CC(=O)O)c(C)n1-c1ccc(Cl)cc1	inactive	inactive	–	inactive	inactive	inactive	inactive	inactive	–	inactive	10.6 µM (active)	inactive	–	inactive	inactive	inactive	inactive	–
c1ccc(CNCc2ccccc2)cc1	inactive	inactive	inactive	inactive	–	inactive	inactive	inactive	inactive	inactive	inactive	inactive	inactive	inactive	–	–	inactive	inactive
CC(Cc1cccc(C(F)(F)F)c1)NCCOC(=O)c1ccccc1 (stereo not given)	inactive	inactive	–	inactive	inactive	inactive	inactive	–	–	inactive	–	inactive	–	inactive	inactive	inactive	inactive	–
O=C1[C@H](CC[C@H](O)c2ccc(F)cc2)[C@@H](c2ccc(O)cc2)N1c1ccc(F)cc1	inactive	inactive	–	inactive	–	inactive	inactive	inactive	–	inactive	inactive	inactive	inactive	–	inactive	inactive	inactive	inactive
COC(Cc1ccccc1)OC	inactive	inactive	inactive	inactive	inactive	–	inactive	–	–	inactive	inactive	inactive	inactive	–	–	–	inactive	inactive
Cc1ccccc1N=Nc1ccc(N=Nc2c(O)ccc3ccccc23)c(C)c1	inactive	inactive	–	inactive	inactive	inactive	inactive	–	–	–	inactive	inactive	inactive	–	inactive	inactive	inactive	inactive
COc1ccc([C@@H]2Sc3ccccc3N(CCN(C)C)C(=O)[C@@H]2OC(C)=O)cc1	inactive	inactive	–	inactive	inactive	inactive	inactive	–	–	inactive	15 µM (active)	21.1 µM (active)	–	–	inactive	inactive	inactive	inactive
CC(=O)Nc1ccc(/C=N/NC(N)=S)cc1	inactive	inactive	–	inactive	inactive	inactive	inactive	–	–	inactive	inactive	inactive	–	inactive	inactive	inactive	–	inactive
